# Screening data (PubChem BioAssay)
# Dicer processing: inhibitors of human Dicer processing of pre-microRNA; 47,000 compounds, 6% hits; z-score at 25 µM; Q9UPY3; cat-ELCCA pre-miR-21 Dicer processing, chemiluminescence; hits give high values; AID 1347074; in the data active = z-score above about 3, passing the limit was not always enough;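 note: plate controls were vehicle for no effect and no enzyme for full effect; higher signal means more uncleaved substrate so more Dicer inhibition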
# The depositor's hits bear a star. The full list was thinned out, with hits kept by preference.
SMILES,Dicer processing
Cc1cc(-c2cccnc2)c(C#N)c(SCC(=O)O)n1,2.8
CCSc1sc(C#N)c2c1C(=O)CC(C)(C)C2,3.6*
CSc1nc2c(Cl)cccc2c2c1c(=O)[nH]n2C,3.6*
COc1ccc(/C=C/c2sc(C)c(C)[n+]2C)cc1,-4.8
COc1ccc(OCC(=O)N(Cc2cccs2)C2CCS(=O)(=O)C2)cc1 (centres undefined),-0.03
COc1cccc2c1OC(c1ccncc1)N1N=C(c3ccccc3O)CC21 (centres undefined),-0.04
COc1ccc(S(=O)(=O)N2c3ccc(C)cc3C(C)=CC2(C)C)cc1,-1
Cn1c(N2CCOCC2)nc2c1c(=O)n(Cc1ccccc1)c(=O)n2C,-0.43
Cc1ccc(OCC2CN(Cc3ccccc3)C(=O)O2)cc1 (centres undefined),0.12
CCOc1ccc(C2C(C(=O)OC(C)C)=C(C)NC3=C2C(=O)CCC3)cc1 (centres undefined),-0.56
OC(CNC1CCCCC1)Cn1c2ccccc2c2ccccc21 (centres undefined),-0.84
CCCCc1c(COC)[nH]c(=S)[nH]c1=O,0.89
COC(=O)CS(=O)(=O)c1ccc(C(F)(F)F)cn1,3.4*
Cc1c(CNC(=O)c2cnn3c(C(F)(F)F)cc(-c4ccc(Br)cc4)nc23)cnn1C,2
CCOC(=O)c1cnc(Nc2ccc(C)c(Cl)c2)nc1C(F)(F)F,-0.3
Cc1ccccc1-c1nnc2c3ccccc3c(C)nn12,5*
Cn1c2c(c(=O)n(C)c1=O)CN(CCc1ccc(Cl)c(Cl)c1)CN2,-5.6
O=c1c2cnn(-c3ccccc3)c2nnn1/N=C/c1ccc([N+](=O)[O-])cc1,3.3*
CCOc1ccccc1C1C(C(=O)OCc2ccccc2)=C(C)NC2=C1C(=O)CC(C)(C)C2 (centres undefined),-0.36
O=c1sn(-c2ccc(F)c(Cl)c2)c(=O)n1C1Cc2ccccc2C1,0.96
COc1cccc(C2Oc3ccccc3C3CC(c4cc(OC)ccc4O)=NN32)c1 (centres undefined),0.91
N#C/C(=C\N1CCN(Cc2ccccc2)CC1)S(=O)(=O)c1ccccn1,-1.4
COc1ccc(N(CC(O)Cn2c3ccccc3c3ccccc32)S(C)(=O)=O)cc1 (centres undefined),0.88
O=C(c1nn2c(c1Cl)NC(c1ccco1)CC2C(F)(F)F)N1CCCC1 (centres undefined),2.4
COc1ccc(CNCc2ccc(SC)cc2)cc1,3.9*
SMILES,Dicer processing
CCOC(=O)/C(N=Nc1ccc(F)cc1F)=C(\C)O,0.61
Cc1noc(C)c1NC(=O)NC1CCCc2ccccc21 (centres undefined),-0.44
O=S(=O)(Cc1cccc(Cl)c1)c1cccs1,-0.67
Cc1ccc(NC(=S)NC(C)(C)C)cc1F,3*
O=C(NC1CCN(Cc2ccccc2)CC1)c1cccn1CCc1ccccn1,1.4
O=C(Cn1nnc2sc3c(c2c1=O)CCCC3)Nc1ccc(F)c(Cl)c1,3.6*
Nc1c(C(=O)NNC(=S)NCc2ccccc2)cnn1-c1ccccc1,2.6
CSc1sc(C#N)c2c1S(=O)(=O)N(C)c1ccccc1-2,-0.38
C=CCn1c2ccccc2c2nnc(SCC(=O)Nc3c(C)n(C)n(-c4ccccc4)c3=O)nc21,0.96
CSc1nc(CSc2ccc(Cl)cc2)nc(C2CC2)c1C#N,6.9
CSc1ccc(CN2CCN(S(=O)(=O)c3ccc(Cl)cc3)CC2)cc1,3.5*
Cc1ccc(Sc2cc(N3CCOCC3)c(C)cc2[N+](=O)[O-])cc1,-1.2
O=C(O)CCS(=O)c1ccccc1C(=O)O (centres undefined),0.19
CCOc1ccc(OCC)c([N+](=O)[O-])c1N1CCOCC1,-0.29
COc1ccc(S(=O)(=O)Nc2cc(C)ccn2)c(C)c1C,0.46
CCOC(=O)Cn1c(-c2cccnc2)nc(-c2ccccc2)c1-c1ccccc1,1.1
COc1ccc(-c2nc3c4cnn(-c5ccccc5)c4ncn3n2)cc1OC,-0.47
CC(=O)CSc1nc(SCC(C)=O)c2cnc(N3CCCC3)nc2n1,-1.5
O=S(=O)(c1ccc(F)cc1)N1C=CC(C(F)(F)F)=NCC1,-0.77
CCSc1nc(-c2ccc(Cl)cc2)[nH]c(=O)n1,-3.4
COc1cccc(C2C(C#N)=C3N=C(N)c4ccccc4N3C3=C2C(=O)CCC3)c1OC (centres undefined),-2.4
Cc1cc2c3c(c1)c1oc(=O)cc(O)c1c(=O)n3CCC2,0.01
CCOc1ccc(/C(O)=C2/C(=O)C(=O)N(CCCN(C)C)C23C(=O)N(C)c2ccccc23)cc1 (centres undefined),5*
COc1ccc(C(=O)C(OC(=O)c2ccncc2)c2ccccc2)cc1 (centres undefined),-0.15
FC(F)(F)c1cccc(Nc2cc(-c3ccccc3)nc3ncnn23)c1,0.54
SMILES,Dicer processing
Nc1ccc(-c2nc3ccc(N)cc3o2)cc1,-0.21
O=C(O)c1cc(NCc2ccc3c(c2)OCO3)ccc1N1CCOCC1,2.8
O=C(CSc1nnc(SCC(=O)c2cccc([N+](=O)[O-])c2)s1)c1cccc([N+](=O)[O-])c1,-0.55
CCOc1ccc(C2C(C(=O)OCCOC)=C(C)N=C3SCCC(=O)N32)cc1OC (centres undefined),0.32
CC(C)CNC(=O)c1sc(=S)n(-c2ccc(Cl)cc2)c1N,0.4
O=C(CN1C2=NCCCN2c2ccccc21)c1ccc(Br)cc1,4*
COc1cc(-n2c(CCc3nc(-c4ccc(Cl)cc4)no3)n[nH]c2=S)c(OC)cc1Cl,-0.93
CCOC(=O)C1=C(C)NC2=C(C(=O)CC(C)(C)C2)C1c1cc2c(cc1Cl)OCO2 (centres undefined),-0.39
Oc1ccccc1C1=NN2C(C1)c1ccccc1OC2c1cccnc1 (centres undefined),12*
CCc1ccccc1N=C(N)N=C(N)N,5.5*
CN(C)CC(=O)Nc1nc(-c2ccc(Cl)cc2)cs1,-1.2
CC(C)C(=O)N(c1ccc2oc(=O)sc2c1)S(=O)(=O)c1ccc(F)cc1,-3.1
COC(=O)C1=C(C)NC2=C(C(=O)c3ccccc32)C1c1ccc(-c2ccc(Cl)cc2)o1 (centres undefined),3.6*
C=CCn1c(-c2cccs2)nc2ccccc21,125
O=C(CCc1ccccc1)Nc1nc2n(n1)C(c1ccc(F)cc1)C=C(c1ccccc1)N2 (centres undefined),1.1
CCOC(=O)c1cc(=O)oc2cc(O)ccc12,2.4
Cc1cccc(Cl)c1Nc1ncnc(N)n1,7.2
NC(=S)c1cc(C(F)(F)F)cc(C(F)(F)F)c1,-1.1
CCOC(=O)c1sc(SC)c(S(C)(=O)=O)c1N,-0.95
Cc1ccc(C(=O)NC2(NCCc3ccc(Cl)cc3)C(=O)c3ccccc3C2=O)cc1,1.8
CC(C)N(Cc1ccccc1)S(=O)(=O)c1ccc(-c2ccccn2)s1,0.01
C=CCOC(=O)[C@@H](N)Cc1ccc(O)cc1,-8.5
CCOC(=O)c1sc(=S)n(-c2ccc(OC)cc2)c1N,2.2
Cc1ccc(S(=O)(=O)c2nc(-c3ccccc3)oc2S(C)(=O)=O)cc1,-1.3
COC(=O)c1sc(=S)sc1C(=O)OC,3.8*
SMILES,Dicer processing
CCOC(=O)Cc1csc(NS(=O)(=O)c2cn(C)cn2)n1,-0.98
COCCN1C(=O)C(=O)/C(=C(\O)c2ccc(Cl)cc2)C12C(=O)N(C)c1ccccc12 (centres undefined),-0.97
COC(=O)Cn1c(=O)oc2ccccc21,-0.07
Cc1ccc(S(=O)(=O)CCN2C(=O)CSC2=O)cc1,-0.24
Cn1ncc(C(=O)O/N=C/c2ccc(OC(F)(F)F)cc2)c1-n1cccc1,-0.61
CCCCc1sc(-c2c(C#N)c(N)nc3c2CCCC3)cc1[N+](=O)[O-],0.94
